# Laboratory results as given in PubChem BioAssay (NCI).
# Compounds without any hit were thinned out: in the full panel of roughly 83,000, 20% have a hit.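 The endpoint reported here, percent growth, reads 100 for growth as untreated, 0 for no net growth and -100 for all cells dead.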 Activity calls are given as the source filed them.
# System: SNB-19 CNS
# Assay: NCI-60 one-dose screen, 48 h (100 = growth as untreated, 0 = no growth, -100 = all killed)
# Conditions: 10 µM unless noted
# Protocol: Growth inhibition of the SNB-19 human tumor cell line is measured as a screen for anti-cancer activity. Cells are grown in 96 well plates and exposed to the test compound for 48 hours. Compounds are tested at a single concentration, which is 10^-5 M for most compounds. The reported endpoint is percent growth (GI% or GIPRCNT), where numbers from 0 - 100% represent growth inhibition, and numbers from -100% - 0 represent cell death. For example, a value of 40 represents 60% growth inhibition. A value of 0 means no net growth occurred over the course of the experiment. A value of -40 indicates 40% of cells at the beginning of the experiment died by the end of the experiment. A value of -100 means all cells are dead at the end of the experiment.
# NCI-60 Human Tumor Cell Lines Screen was performed using the standard one-dose NCI protocol, which is described in more detail at https://dtp.cancer.gov/discovery_development/nci-60/default.htm.
# Compounds with GIPRCNT values below 10 were considered active. Activity score was based on GIPRCNT using the following formula: […]
# Score is 0 for GIPRCNT values of 100 or above, 50 for GIPRCNT values of 0, and 100 for GIPRCNT values of -100.
row,SMILES,growth
1,Cc1ccc(NC(=O)c2ccc(CN3CCOCC3)c(C(F)(F)F)c2)cc1Oc1ccc(-c2[nH]nc3ncnc(N)c23)cc1,95.5% (inactive)
2,O=C1CCC(N2C(=O)c3ccc(NS(=O)(=O)c4ccccc4OC(F)(F)F)cc3C2=O)C(=O)N1 (stereo not given),39.6% (inactive)
3,COc1cc(-c2nn(C(C)(C)C)cc2-c2ccnc(NCCCNS(=O)(=O)c3ccccc3)n2)ccc1Cl,97.2% (inactive)
4,O=C(NCc1ncc[nH]1)c1ccc(-c2nc3ccc4[nH]ncc4c3c3c2CCCC3)cc1,13.9% (inactive)
5,CC(=O)c1ccc(Nc2nc(SCC(C)C)nc(-c3ccc(F)cc3)c2C#N)cc1,112% (inactive)
6,CCOC(=O)c1c(Nc2ccccc2)nn2c(-c3ccccc3)ccnc12,98.3% (inactive)
7,Cn1cc(-c2nc(N)nnc2-c2c[nH]c3ccccc23)c2cc(Br)ccc21,27% (inactive)
8,O=C1/C(=C/C=C/c2ccco2)SC(=S)N1C1CCCCC1,93.9% (inactive)
9,CC1=N[C@@H]2CN(C(=O)OC(C)(C)C)C[C@@H]2n2c1cc1ccccc1c2=O,105% (inactive)
10,CN(C)CCN(C)c1ccc2ncc(C#Cc3cncc(C(=O)Nc4ccc(CN5CCN(C)CC5)c(C(F)(F)F)c4)c3)n2n1,-11.3% (active)
11,Nc1cc(F)ccc1NC(=O)c1ccc(NC(=O)C/C=C/c2cccnc2)cc1,46.7% (inactive)
12,CN(C)C(=O)c1cc(-c2ccc3ncnc(NCc4ccccc4)c3c2)cnc1N,88.7% (inactive)
13,CS(=O)(=O)Nc1cc(-c2ccc3ncc(C#N)c(N[C@H](CO)c4ccccc4)c3c2)cnc1Cl,41.7% (inactive)
14,CN1c2ccccc2Sc2cc(C=C(C#N)C#N)ccc21,97.6% (inactive)
15,Cn1ccnc1C(=O)/C=C/c1ccc(CNC(=O)c2ccc(F)cc2)cc1,15.6% (inactive)
16,O=C1CCCc2nc(Nc3ccc(S(=O)(=O)Nc4ccc([N+](=O)[O-])cc4)cc3)ncc21,96.2% (inactive)
17,CC(C)C[C@@H]1N[C@@]2(C(=O)Nc3ccccc32)[C@@H](c2ccc(F)cc2)[C@@H]1C(=O)c1ccc(O)cc1,95.1% (inactive)
18,COc1cc2nc(Cl)nc(Nc3cccc(C4=Nc5c(N)nc(N)nc5NC(c5ccccc5)C4)c3)c2cc1OC (stereo not given),95.6% (inactive)
19,CCc1cccc2c3c(sc12)C(c1ccc(OC)cc1)C(C#N)=C(/N=C/c1ccc(Cl)cc1)O3 (stereo not given),30.6% (inactive)
20,O=C(O)c1ccc(-n2cc(CNc3cccc(Cl)c3)c(-c3ccc(F)cc3)n2)cc1,99.3% (inactive)

row,SMILES,growth
1,CC[C@H](CO)Nc1ccc2ncc(C#Cc3cncc(C(=O)Nc4ccc(CN5CCN(C)CC5)c(C(F)(F)F)c4)c3)n2n1,-22.4% (active)
2,COc1ccccc1NCc1cccn1Cc1ccc(F)cc1,96% (inactive)
3,Cc1nn(-c2ccccc2)c2ncnc(N/N=C/c3ccccc3O)c12,17.5% (inactive)
4,C=C(C=O)[C@@H]1CC[C@]2(C)[C@H](CC=C3[C@H]4[C@@H](C)[C@H](C)CC[C@]4(C(=O)OC)CC[C@]32C)[C@@]1(C)CCC#N,25.2% (inactive)
5,COc1ccc(CCN2C(=O)CSC2=S)cc1,96.6% (inactive)
6,Cc1cc(-c2ccc(Cl)cc2)n(Cc2nnc(SCC(=O)Nc3ccc(S(N)(=O)=O)cc3)n2-c2ccc([N+](=O)[O-])cc2)n1,84.6% (inactive)
7,Cc1ccc(-c2nnc(SCc3ccc(O)c4ncccc34)o2)cc1,11.1% (inactive)
8,CCOC(=O)c1c(Nc2ccccc2)nn2c(-c3ccc(OC)cc3)ccnc12,109% (inactive)
9,COc1ccc(-c2nc(C(Cl)Cl)nc3cc(-c4ccccc4)nn23)cc1,5.79% (active)
10,Oc1[nH]c2ccccc2c1Nn1c(N=N/C=c2/ccc3c(c2)C=NN=3)n[nH]c1=S,98.9% (inactive)
11,O=C(Nc1ccc2c(ccn2Cc2ccccn2)c1)c1cnccn1,102% (inactive)
12,NS(=O)(=O)c1ccc(Nc2nc(Nc3ccccc3)nc3nnc(SCC(=O)NC4CCCCC4)n23)cc1,101% (inactive)
13,N#C/C(=C\c1ccc(-c2ccc(Cl)cc2Cl)o1)c1ccc(F)cc1,96.7% (inactive)
14,COc1cc(C2N=C(NNc3ccccc3)NC(C)=C2C(C)=O)ccc1O (stereo not given),93.3% (inactive)
15,C=C(C)[C@@H]1CC[C@]2(COP(=O)(OCC)OCC)CC[C@]3(C)[C@H](CC[C@@H]4[C@@]5(C)CCCNC(C)(C)[C@@H]5CC[C@]43C)[C@@H]12,58.3% (inactive)
16,COC(=O)/C=C/c1c(C2(C)NC(=O)c3ccccc3N2)c(=O)oc2ccc(Cl)cc12 (stereo not given),90.7% (inactive)
17,O=C(CSc1nc2ccccc2c(=O)n1-c1ccccc1)Nc1cccc(C(=O)/C=C/c2ccccc2Cl)c1,93.3% (inactive)
18,CCOC(=O)C(=O)/C(=C\c1ccc(Cl)cc1)C(=O)N1C(=S)NC(=O)C1CC(C)C (stereo not given),99.1% (inactive)
19,CC(O)c1cc2ccccc2c(=O)o1 (stereo not given),99.6% (inactive)
20,CCO/C=N/C1=C(C#N)C(c2ccc(F)cc2)c2sc3c(CC)cccc3c2O1 (stereo not given),21.4% (inactive)
